Measured values reported in PubChem BioAssay.
For part of these data: Results with a measured potency or affinity are listed apart. Active and inactive are the calls of the source.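 How the source made its calls, unless noted: active means fluorescence ratio normalized to control raised more than 50% in primary screen plus both repeat runs; inactive means the rest.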

Legend:
[1] = system: TRPC4 beta (transient receptor potential cation channel C4), mouse; assay: activators of mouse TRPC4 channel, confirmation, cell-based, Fluo4 calcium, HEK293 TRPC4beta/mu-opioid, duplicates, 10 µM (AID 2426); settings: Fluo4 calcium fluorescence, at 10 µM; stronger effect = higher value;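 further: percent rise of integrated ratio over buffer wells lacking compound which define 0%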
[2] = system: transient receptor potential cation channel C4 beta (TRPC4), mouse; assay: activators of mouse TRPC4 channel, confirmation, cell-based, second round, Fluo4, HEK293 TRPC4beta/mu-opioid, 1 µM (AID 2461;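 active means primary screen active and over 50% activation in each of two duplicate runs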;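 on activation: 0% = wells without test compound as baseline of integrated fluorescence ratio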); settings: Fluo4 calcium fluorescence, at 1 µM; stronger effect = higher value
[3] = system: TRPC4 (transient receptor potential cation channel C4 beta), mouse; assay: positive allosteric modulators of mouse TRPC4, confirmation, cell-based, second round, Fluo-4, HEK293 TRPC4beta/mu-opioid, 1 µM (AID 2554;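 active means primary screen hit whose fluorescence ratio, in both repeats, exceeds the weak agonist control mean by 3 SD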); settings: DAMGO EC20, Fluo-4 calcium flux, at 1 µM; stronger effect = higher value
[4] = system: TRPC4 beta (transient receptor potential cation channel C4), mouse; assay: positive allosteric modulators of mouse TRPC4, confirmation, cell-based, Fluo-4, HEK293 TRPC4beta/mu-opioid (AID 2555;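 active means primary screen hit whose calcium fluorescence ratio, in both repeats, exceeds the weak agonist control mean by 3 SD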); settings: DAMGO EC20, Fluo-4 calcium flux, at 10 µM; stronger effect = higher value
[5] = biological target: Short transient receptor potential channel 4 (Mus musculus) (UniProt Q9QUQ5); assay: inhibitors of mouse TRPC4 channel, confirmation, cell-based, Fluo4, HEK293 TRPC4beta/mu-opioid (AID 2636;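 active means calcium signal cut by more than 3 SD below the full-agonist control yet still positive, in both repeats and the earlier primary screen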); settings: DAMGO, Fluo4 calcium flux, at 10 µM; stronger effect = higher value
Short transient receptor potential channel 4 (Mus musculus), sequence (Q9QUQ5 whole entry, looked up): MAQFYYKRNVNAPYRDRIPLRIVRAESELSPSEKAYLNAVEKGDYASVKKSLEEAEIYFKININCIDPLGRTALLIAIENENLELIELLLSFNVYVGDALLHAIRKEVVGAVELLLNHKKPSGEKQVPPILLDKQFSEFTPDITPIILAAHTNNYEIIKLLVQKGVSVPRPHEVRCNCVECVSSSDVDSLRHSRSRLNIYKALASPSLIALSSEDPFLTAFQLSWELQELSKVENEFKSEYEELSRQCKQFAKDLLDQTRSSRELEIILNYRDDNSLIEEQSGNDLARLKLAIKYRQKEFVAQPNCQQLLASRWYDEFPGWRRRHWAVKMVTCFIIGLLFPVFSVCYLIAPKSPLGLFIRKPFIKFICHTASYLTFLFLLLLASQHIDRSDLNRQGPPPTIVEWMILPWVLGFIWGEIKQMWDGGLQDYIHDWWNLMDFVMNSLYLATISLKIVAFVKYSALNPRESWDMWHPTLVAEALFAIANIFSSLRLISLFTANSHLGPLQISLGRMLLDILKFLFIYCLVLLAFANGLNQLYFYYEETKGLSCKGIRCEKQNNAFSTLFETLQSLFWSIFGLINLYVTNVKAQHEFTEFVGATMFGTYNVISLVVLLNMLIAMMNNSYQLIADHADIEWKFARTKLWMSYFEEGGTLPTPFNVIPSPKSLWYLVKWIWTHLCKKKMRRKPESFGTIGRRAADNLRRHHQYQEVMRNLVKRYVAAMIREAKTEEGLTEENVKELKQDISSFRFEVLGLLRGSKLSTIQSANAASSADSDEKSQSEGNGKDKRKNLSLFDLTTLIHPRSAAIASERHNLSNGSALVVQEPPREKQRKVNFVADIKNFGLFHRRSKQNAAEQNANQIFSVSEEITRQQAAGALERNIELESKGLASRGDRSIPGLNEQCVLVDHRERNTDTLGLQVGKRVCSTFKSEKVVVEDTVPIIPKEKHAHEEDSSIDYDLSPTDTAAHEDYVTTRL

[6] = biological target: Short transient receptor potential channel 4 (Mus musculus) (UniProt Q9QUQ5); assay: inhibitors of mouse TRPC4 channel, confirmation, cell-based, second round, Fluo4, HEK293 TRPC4beta/mu-opioid, 1 µM (AID 2637;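 active means calcium signal ratio cut to more than 3 SD under the fully stimulated control mean yet still positive, in both repeats and the primary screen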); settings: Fluo4 calcium flux, DAMGO, at 1 µM; stronger effect = higher value
[7] = biological target: Short transient receptor potential channel 4 (Mus musculus) (UniProt Q9QUQ5); assay: TRPC4 positive allosteric modulators, dose response, cell-based, HEK293 TRPC4/mu-opioid, Fluo-4 calcium, EC20 DAMGO (AID 434941;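 active means earlier screen potentiator hit that boosts the TRPC4 ion channel at some dose, with a dose response; inactive means no potentiation, no dose response, or not a prior hit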;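 further: calcium entry triggered by an EC20 dose of DAMGO at the co-expressed mu-opioid receptor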)
[8] = biological target: Short transient receptor potential channel 4 (Mus musculus) (UniProt Q9QUQ5); assay: mouse TRPC4 channel inhibitors, dose response, cell-based, HEK293 TRPC4/mu-opioid, Fluo-4 calcium (AID 434942;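 active means primary screen inhibitor hit that blocks the TRPC4 channel at some tested dose, yielding a dose curve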)
[9] = biological target: Short transient receptor potential channel 6 (Mus musculus) (UniProt Q61143); assay: inhibition of mouse TRPC6 channel, confirmation, selectivity assay for TRPC4 inhibitor project, cell-based, HEK293, membrane potential dye, duplicate (AID 434948;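 active means active in primary screen and both duplicates, each dropping signal beyond three positive-control SD with fluorescence still positive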); settings: HEK293 TRPC6, membrane potential dye fluorescence, at 10 µM; inhibition: stronger effect = higher value, stimulated with maximal-effect acetylcholine unless noted; outcome: stimulated with maximal-effect acetylcholine unless noted
Short transient receptor potential channel 6 (Mus musculus), sequence (Q61143 whole entry, looked up): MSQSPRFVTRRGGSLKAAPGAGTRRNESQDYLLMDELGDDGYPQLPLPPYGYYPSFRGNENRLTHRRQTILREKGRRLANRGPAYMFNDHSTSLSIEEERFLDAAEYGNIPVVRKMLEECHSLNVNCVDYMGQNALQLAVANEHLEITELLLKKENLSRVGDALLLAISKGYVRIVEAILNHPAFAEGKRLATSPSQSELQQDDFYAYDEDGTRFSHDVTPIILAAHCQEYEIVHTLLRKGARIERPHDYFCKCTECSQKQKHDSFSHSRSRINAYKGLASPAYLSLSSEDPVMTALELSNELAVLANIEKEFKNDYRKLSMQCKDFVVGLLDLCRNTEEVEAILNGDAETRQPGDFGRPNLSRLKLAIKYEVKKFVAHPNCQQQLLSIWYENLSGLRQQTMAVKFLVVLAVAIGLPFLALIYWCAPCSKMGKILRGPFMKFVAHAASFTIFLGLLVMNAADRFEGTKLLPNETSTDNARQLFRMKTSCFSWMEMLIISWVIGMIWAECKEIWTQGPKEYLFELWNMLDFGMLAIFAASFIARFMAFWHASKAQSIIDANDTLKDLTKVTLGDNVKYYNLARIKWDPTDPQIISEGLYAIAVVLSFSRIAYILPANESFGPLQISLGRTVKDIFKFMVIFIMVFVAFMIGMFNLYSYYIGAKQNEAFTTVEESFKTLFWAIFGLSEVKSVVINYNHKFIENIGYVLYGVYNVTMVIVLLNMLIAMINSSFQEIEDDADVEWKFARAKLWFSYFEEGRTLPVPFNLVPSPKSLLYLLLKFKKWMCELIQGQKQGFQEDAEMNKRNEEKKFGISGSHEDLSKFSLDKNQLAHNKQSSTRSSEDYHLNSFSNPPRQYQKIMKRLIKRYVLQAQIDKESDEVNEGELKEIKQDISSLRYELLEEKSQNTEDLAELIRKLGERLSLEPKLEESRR

[10] = biological target: Short transient receptor potential channel 6 (Mus musculus) (UniProt Q61143); assay: activation of mouse TRPC6 channel, confirmation, selectivity assay for TRPC4 activator project, cell-based, HEK293, membrane potential dye, duplicate (AID 434950;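 active means membrane potential signal rise above negative control mean plus 3 SD in both duplicates, also active in the earlier TRPC4 screen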;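 on activation: 0% = buffer only wells and 100% = acetylcholine maximal-effect wells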); settings: HEK293 TRPC6, membrane potential fluorescence, at 10 µM; stronger effect = higher value
[11] = biological target: Short transient receptor potential channel 6 (Mus musculus) (UniProt Q61143); assay: TRPC6 potentiation by TRPC4 potentiator hits, confirmation, selectivity assay for TRPC4 potentiator project, HEK293 cells, membrane potential dye, duplicate (AID 434952;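 active means compound raising the membrane signal above positive-control mean plus 3 SD in both repeats, and a primary screen hit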); settings: HEK293 TRPC6, membrane potential dye fluorescence, at 10 µM; maximal acetylcholine added after compound unless noted
[12] = biological target: Short transient receptor potential channel 4 (Mus musculus) (UniProt Q9QUQ5); assay: calcium flux activators in TRPC4/5HT1a cells, counter-screen for TRPC4 activator project, cell-based, second counter screen, HEK293 TRPC4/5HT1a, Fluo-4 (AID 434977;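 active means calcium signal rise above buffer-control mean plus 5 SD in both duplicates, and also a hit in the primary screen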;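 on activation: plate controls were assay buffer for no effect and maximal serotonin response for full effect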); settings: Fluo-4 calcium flux, at 10 µM; stronger effect = higher value
[13] = calcium flux inhibitors in TRPC4/5HT1a cells, confirmation, counter-screen for TRPC4 inhibitor project, cell-based, second counter screen, HEK293 TRPC4/5HT1a, Fluo-4 (AID 434978;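 active means primary screen active whose calcium signal fell more than 3 SD beyond the full-serotonin control mean in both duplicate plates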;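 further: serotonin given first at submaximal then at maximal dose after compound preincubation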); settings: Fluo-4 calcium flux, at 10 µM; inhibition: stronger effect = higher value, serotonin added to trigger calcium flux unless noted; outcome: serotonin added to trigger calcium flux unless noted
[14] = system: TRPC4 (mouse), co-expressed with 5HT1a in HEK293; assay: calcium flux potentiators in TRPC4/5HT1a cells, confirmation, counter-screen for TRPC4 potentiator project, cell-based, second counter screen, HEK293 TRPC4/5HT1a, Fluo-4 (AID 434979;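 active means signal rise over 3 SD above mean of control wells given weak agonist, in both repeats and first screen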); settings: Fluo-4 calcium flux, at 10 µM; outcome: serotonin added at its EC20 dose unless noted; potentiation: stronger effect = higher value, serotonin added at its EC20 dose unless noted
[15] = calcium flux activation in mu-opioid HEK293 cells, confirmation, counter-screen for TRPC4 activator project, cell-based, HEK293 mu-opioid receptor line (AID 449723;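 active means hit in primary screen, with calcium signal over 5 SD above buffer well mean in both duplicates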;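 further: counter screen cells carry the mu-opioid receptor alone and lack TRPC4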); settings: Fluo-4 calcium fluorescence, at 10 µM; stronger effect = higher value
[16] = calcium flux enhancement in mu-opioid HEK293 cells, confirmation, counter-screen for TRPC4 allosteric potentiator project, cell-based, HEK293 mu-opioid receptor line (AID 449724;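 active means calcium signal rise more than 3 SD above the low-dose agonist control mean, in both duplicate plates and the primary screen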); settings: Fluo-4 calcium flux, at 10 µM; compound added before EC20 DAMGO stimulus unless noted

COc1ccc(CNCCc2c[nH]c3ccccc23)cc1OC
active: activation [1] 110% | activation [10] 28%
inactive: outcome [2] | outcome [3] | outcome [4] | outcome [5] | outcome [6] | outcome [7] | outcome [8] | outcome [9] | outcome [11] | outcome [12] | outcome [13] | outcome [14] | outcome [15] | outcome [16]

CCc1n[nH]c(CCN)n1
inactive: outcome [2] | outcome [3] | outcome [4] | outcome [5] | outcome [6] | outcome [7] | outcome [8] | outcome [9] | outcome [10] | outcome [11] | outcome [13] | outcome [14] | outcome [15] | outcome [16]
active: activation [1] 178% | activation [12] 48.7%

O=[N+]([O-])c1ccc(N2CCCNCC2)c2ncccc12
active: activation [1] 133% | activation [2] 139% | activation [12] 55.8%
inactive: outcome [3] | outcome [4] | outcome [5] | outcome [6] | outcome [7] | outcome [8] | outcome [9] | outcome [10] | outcome [11] | outcome [13] | outcome [14] | outcome [15] | outcome [16]

CCN(CC)c1ccc(/C=C/[N+](=O)[O-])cc1
active: activation [1] 96% | activation [10] 906% | activation [12] 67.9% | activation [15] 113%
inactive: outcome [2] | outcome [3] | outcome [4] | outcome [5] | outcome [6] | outcome [7] | outcome [8] | outcome [9] | outcome [11] | outcome [13] | outcome [14] | outcome [16]

CCOc1cc(CNCCc2c[nH]c3ccccc23)cc(Cl)c1OC
active: activation [1] 129% | activation [12] 65.6%
inactive: outcome [2] | outcome [3] | outcome [4] | outcome [5] | outcome [6] | outcome [7] | outcome [8] | outcome [9] | outcome [10] | outcome [11] | outcome [13] | outcome [14] | outcome [15] | outcome [16]

Cc1ccc(NC(=S)NCCc2cnc[nH]2)cc1C
inactive: outcome [3] | outcome [4] | outcome [5] | outcome [6] | outcome [7] | outcome [8] | outcome [9] | outcome [10] | outcome [11] | outcome [13] | outcome [14] | outcome [15] | outcome [16]
active: activation [1] 199% | activation [2] 106% | activation [12] 85%

COc1cc2c3cc1Oc1cc(ccc1O)C[C@@H]1c4c(cc(OC)c(O)c4Oc4ccc(cc4)C[C@H]3N(C)CC2)CCN1C
active: activation [1] 69% | activation [10] 26%
inactive: outcome [2] | outcome [3] | outcome [4] | outcome [5] | outcome [6] | outcome [7] | outcome [8] | outcome [9] | outcome [11] | outcome [12] | outcome [13] | outcome [14] | outcome [15] | outcome [16]

Cc1nc2ccccn2c1P(=S)(N1CCCCC1)N1CCCCC1
inactive: outcome [2] | outcome [3] | outcome [4] | outcome [5] | outcome [6] | outcome [7] | outcome [8] | outcome [9] | outcome [11] | outcome [13] | outcome [14] | outcome [16]
active: activation [1] 88% | activation [10] 88% | activation [12] 87.7% | activation [15] 74.7%

CC(N)Cc1c[nH]c2cc3c(cc12)OCCO3 (stereo not given)
inactive: outcome [3] | outcome [4] | outcome [5] | outcome [6] | outcome [7] | outcome [8] | outcome [9] inactive [setting not given] | outcome [10] | outcome [11] inactive [setting not given] | outcome [13] inactive [setting not given] | outcome [14] inactive [setting not given] | outcome [15] | outcome [16] inactive [setting not given]
active: activation [1] 195% | activation [2] 60% | activation [12] 107%

O=[N+]([O-])c1ccc(N2CCNCC2)c2ncccc12
inactive: outcome [5] | outcome [6] | outcome [7] | outcome [8] | outcome [9] | outcome [10] | outcome [11] | outcome [13] | outcome [15] | outcome [16]
active: activation [1] 69% | activation [2] 64% | potentiation [3] 19% | potentiation [4] 23% | activation [12] 38% | potentiation [14] 11%

COc1ccc(C(=O)C2CCCN(C3CSCCSC3)C2)cc1OC (stereo not given)
active: activation [1] 166% | activation [2] 86% | activation [10] 33.5% | activation [12] 87.7%
inactive: outcome [3] | outcome [4] | outcome [5] | outcome [6] | outcome [7] | outcome [8] | outcome [9] | outcome [11] | outcome [13] | outcome [14] | outcome [15] | outcome [16]

CNCCc1nc(N)n[nH]1
inactive: outcome [3] | outcome [4] | outcome [5] | outcome [6] | outcome [7] | outcome [8] | outcome [9] | outcome [10] | outcome [11] | outcome [13] | outcome [14] | outcome [15] | outcome [16]
active: activation [1] 160% | activation [2] 172% | activation [12] 146%

CCOC(=O)C1(CCc2ccccc2)CCN(Cc2ccc(NC(C)=O)cc2)CC1
inactive: outcome [3] | outcome [4] | outcome [5] | outcome [6] | outcome [7] | outcome [8] | outcome [9] | outcome [11] | outcome [12] | outcome [13] | outcome [14] | outcome [15] | outcome [16]
active: activation [1] 83% | activation [2] 90% | activation [10] 41.5%

CN(C)C1(CNC(=O)Nc2ccc(Cl)c(Cl)c2)CCCCC1
active: activation [1] 229% | activation [2] 64% | activation [12] 29.4% | activation [15] 42.7%
inactive: outcome [3] | outcome [4] | outcome [5] | outcome [6] | outcome [7] | outcome [8] | outcome [9] | outcome [10] | outcome [11] | outcome [13] | outcome [14] | outcome [16]

Fc1cccc(C2NCCc3[nH]cnc32)c1 (stereo not given)
inactive: outcome [2] | outcome [3] | outcome [4] | outcome [5] | outcome [6] | outcome [7] | outcome [8] | outcome [9] | outcome [10] | outcome [11] | outcome [13] | outcome [14] | outcome [15] | outcome [16]
active: activation [1] 201% | activation [12] 53.4%
